Reference: PubChem BioAssay (EPA / NIEHS)
“And” between values parts separate entries of the source, which are not always exact repeats. Identical values can stand only once. Some compounds were tested as several samples or in several runs, with calls that do not always agree. The source made the active and inactive calls. The calls were made as follows: active = hit-call score of the fitted dose curve at least 0.9, where 1 is the maximum; inactive = score below 0.9.

How the values were obtained:
[1] = read-out: TIMP metallopeptidase inhibitor 1 (TIMP1), TIMP1 (gene 7076); assay: BSK_hDFCGF_TIMP1: BioMAP Diversity Plus: hDFCGF Assay for TIMP metallopeptidase inhibitor 1 (TIMP1) Biomarker Activity (AID 2283062); details: primary human foreskin fibroblasts; actives raise or lower the signal
Procedure, shortened: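 Human skin fibroblasts (primary), hDFCGF system; compound exposure 24 h; TIMP-1 by ELISA; bidirectional fit vs DMSO negative control; overt cytotoxicity by SRB in parallel wells.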

[2] = read-out: Monokine induced gamma interferon (MIG), CXCL9 (gene 4283); assay: BSK_hDFCGF_MIG: BioMAP Diversity Plus: hDFCGF Assay for Monokine induced gamma interferon (MIG) Biomarker Activity (AID 2283063); details: primary human foreskin fibroblasts; actives raise or lower the signal
Procedure, shortened: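 Chemicals were added to primary human foreskin fibroblast cultures, which were sampled 24 h later. MIG levels were then quantified by ELISA and responses fitted in both directions relative to DMSO.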

[3] = read-out: Matrix Metallopeptidase 1 (MMP1), MMP1 (gene 4312); assay: BSK_hDFCGF_MMP1: BioMAP Diversity Plus: hDFCGF Assay for Matrix Metallopeptidase 1 (MMP1) Biomarker Activity (AID 2283064); details: primary human foreskin fibroblasts; actives raise or lower the signal
Procedure, shortened: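 ELISA read-out of MMP1 from human foreskin fibroblasts (primary skin cells), 24 h post-dose. Gain or loss of signal was fitted bidirectionally versus DMSO negative control; cytotoxicity was checked by SRB in parallel cultures.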

[4] = read-out: Vascular cell adhesion molecule 1 (VCAM1), VCAM1 (gene 7412); assay: BSK_hDFCGF_VCAM1: BioMAP Diversity Plus: hDFCGF Assay for Vascular cell adhesion molecule 1 (VCAM1) Biomarker Activity (AID 2283065); details: primary human foreskin fibroblasts; actives raise or lower the signal;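 as to AC50: VCAM-1 protein level quantified by ELISA after 24 h chemical exposure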
Procedure, shortened: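 Human foreskin fibroblast primary cells, chemical exposure 24 h; VCAM-1 by ELISA; bidirectional fit, DMSO = negative control/baseline.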

[5] = read-out: Plasminogen activator inhibitor-1 (PAI1), SERPINE1 (gene 5054); assay: BSK_hDFCGF_PAI1: BioMAP Diversity Plus: hDFCGF Assay for Plasminogen activator inhibitor-1 (PAI1) Biomarker Activity (AID 2283066); details: primary human foreskin fibroblasts; actives raise or lower the signal
Procedure, shortened: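 Fibroblasts from human foreskin were treated with test chemical. After 24 h, PAI-1 was measured by ELISA. Activity was fitted in both directions relative to DMSO.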

[6] = read-out: Intercellular Adhesion Molecule 1 (ICAM1), ICAM1 (gene 3383); assay: BSK_KF3CT_ICAM1: BioMAP Diversity Plus: KF3CT Assay for Intercellular Adhesion Molecule 1 (ICAM1) Biomarker Activity (AID 2283067); details: primary human keratinocytes with fibroblasts; actives raise or lower the signal
Procedure, shortened: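 ICAM-1 levels are measured by ELISA 24 h after dosing a primary human co-culture of keratinocytes and foreskin fibroblasts. Activity in either direction is fitted relative to DMSO vehicle.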

[7] = read-out: Interferon-gamma inducible Protein 10 (IP10), CXCL10 (gene 3627); assay: BSK_KF3CT_IP10: BioMAP Diversity Plus: KF3CT Assay for Interferon-gamma inducible Protein 10 (IP10) Biomarker Activity (AID 2283068); details: primary human keratinocytes with fibroblasts; actives raise or lower the signal
Procedure, shortened: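 Human keratinocyte plus foreskin fibroblast primary co-culture exposed to test chemical for 24 h; IP-10 measured by ELISA. Concentration-response fitted bidirectionally against DMSO control as baseline.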

[8] = BSK_KF3CT_SRB: Viability Assessment in the BioMAP Diversity Plus: KF3CT Assay (AID 2283069); details: primary human keratinocytes with fibroblasts;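 also: total protein by sulforhodamine B staining as a cytotoxicity measure; read 24 h after compound addition; fitted for both signal gain and loss against DMSO baseline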
Procedure, shortened: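 SRB read-out at 560 nm (0.1% stain, TCA-fixed cells) gauges overt cytotoxicity in a human skin keratinocyte–fibroblast co-culture 24 h post-dosing. Signal change was fitted bidirectionally relative to DMSO control.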

[9] = read-out: Interleukin-1 alpha (IL1a), IL1A (gene 3552); assay: BSK_KF3CT_IL1a: BioMAP Diversity Plus: KF3CT Assay for Interleukin-1 alpha (IL1a) Biomarker Activity (AID 2283070); details: primary human keratinocytes with fibroblasts; actives raise or lower the signal
Procedure, shortened: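 Primary skin co-culture (keratinocytes, foreskin fibroblasts), 24 h exposure; ELISA for IL-1a; bidirectional curve fit vs DMSO.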

[10] = read-out: TIMP metallopeptidase inhibitor 2 (TIMP2), TIMP2 (gene 7077); assay: BSK_KF3CT_TIMP2: BioMAP Diversity Plus: KF3CT Assay for TIMP metallopeptidase inhibitor 2 (TIMP2) Biomarker Activity (AID 2283071); details: primary human keratinocytes with fibroblasts; actives raise or lower the signal
Procedure, shortened: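 Chemicals were dosed onto human skin primary co-cultures of keratinocytes and foreskin fibroblasts, and TIMP-2 was measured by ELISA after 24 hours. Activity in either direction was fitted relative to DMSO.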

Row | Structure (SMILES) | outcome [1] | outcome [2] | outcome [3] | outcome [4] | outcome [5] | outcome [6] | outcome [7] | outcome [8] | outcome [9] | outcome [10] | AC50 [1] | AC50 [2] | AC50 [3] | AC50 [4] | AC50 [5] | AC50 [6] | AC50 [7] | AC50 [8] | AC50 [9] | AC50 [10]
1 | CC(C)C1(C)N=C(c2nc3ccccc3cc2C(=O)O)NC1=O (stereo not given) | inactive | inactive | inactive | inactive | inactive | inactive | inactive | inactive | inactive | inactive |  |  |  |  |  |  |  |  |  | 
2 | COP(N)(=O)SC (stereo not given) | inactive | inactive | inactive | inactive |  | inactive | inactive | inactive | inactive | inactive |  |  |  |  |  |  |  |  |  | 
3 | CC1=C(C(=O)Nc2ccccc2)SCCO1 | inactive | inactive | inactive | inactive |  | inactive | inactive | inactive | inactive | inactive |  |  |  |  |  |  |  |  |  | 
4 | CCc1nn(C)c(C(=O)NCc2ccc(C(C)(C)C)cc2)c1Cl |  |  |  |  |  |  |  |  |  |  | 32.1 µM (active) | 33.7 µM (active) | 32.2 µM (active) | 20 µM (active) | 15.5 µM (active) | 32.9 µM (active) | 18.7 µM (active) | 32.4 µM (active) | 29.5 µM (active) | 27.7 µM (active)
5 | COC(=O)C(C)Oc1ccc(Oc2ccc(Cl)cc2Cl)cc1 (stereo not given) | inactive | inactive | inactive | inactive |  | inactive | inactive | inactive | inactive | inactive |  |  |  |  |  | 25.1 µM (active) | 25.4 µM (active) and 20 µM (active) |  | 5.15 µM (active) | 
6 | CCOC(=O)CC(SP(=S)(OC)OC)C(=O)OCC (stereo not given) | inactive | inactive | inactive | inactive |  | inactive | inactive | inactive | inactive | inactive |  |  |  |  |  |  |  |  |  | 
7 | O=C(O)c1nc(Cl)ccc1Cl | inactive | inactive | inactive | inactive |  | inactive | inactive | inactive | inactive | inactive |  |  |  |  |  |  | 0.147 µM (active) |  | 0.148 µM (active) | 
8 | COc1nc(C)nc(NC(=O)NS(=O)(=O)c2ccccc2CCC(F)(F)F)n1 | inactive | inactive | inactive | inactive |  | inactive | inactive | inactive | inactive | inactive |  |  | 0.439 µM (active) |  |  |  |  |  |  | 
9 | COc1nc(C)nc(NC(=O)NS(=O)(=O)c2ccccc2Cl)n1 | inactive | inactive | inactive | inactive |  | inactive | inactive | inactive | inactive | inactive |  |  |  |  |  |  | 0.148 µM (active) |  |  | 31.6 µM (active)
10 | CCON=C(CC)C1=C(O)CC(c2c(C)cc(C)cc2C)CC1=O (stereo not given) | inactive | inactive | inactive | inactive | inactive | inactive | inactive | inactive | inactive | inactive |  |  |  |  |  |  |  |  |  | 
11 | C=CCC1=C(C)C(OC(=O)C2C(C=C(C)C)C2(C)C)CC1=O (stereo not given) |  |  |  |  |  | inactive | inactive | inactive | inactive | inactive | 33.9 µM (active) [middle of 4 runs] | 38.9 µM (active) [middle of 4 runs] | 35.6 µM (active) [middle of 4 runs] | 28.7 µM (active) [middle of 4 runs] | 30.4 µM (active) and 38.4 µM (active) and 38.8 µM (active) |  | 35 µM (active) and 31 µM (active) and 29.2 µM (active) | 34.7 µM (active) and 25.5 µM (active) | 34.3 µM (active) and 38.6 µM (active) | 31.1 µM (active) and 32.9 µM (active) and 26.7 µM (active)
12 | CC(Oc1ccc(Cl)cc1Cl)C(=O)O (stereo not given) | inactive | inactive | inactive | inactive | inactive | inactive | inactive | inactive | inactive | inactive |  |  |  |  |  |  |  |  |  | 
13 | C#CCOS(=O)OC1CCCCC1Oc1ccc(C(C)(C)C)cc1 (stereo not given) |  |  |  |  |  | inactive |  |  |  |  | 5.66 µM (active) | 13 µM (active) | 10 µM (active) | 3.65 µM (active) | 5.14 µM (active) |  | 12.8 µM (active) | 9.7 µM (active) | 14.8 µM (active) | 14 µM (active)
